The supplement of paper PMC6897291

What was measured:
[1] = system: U-2932; experiment: growth inhibition by drug alone (1 - RLU/untreated control) (fraction); higher = stronger inhibition; conditions: 177Lu-lilotomab satetraxetan 0 ug/ml
How it was run: (§1)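 RIVA or U-2932 cells, untreated or pretreated 18 h with a radiolabelled anti-CD37 antibody conjugate (~600 MBq/mg; 0.5 µg/ml RIVA, 1 µg/ml U-2932), were washed and seeded at 3,000 cells/well on plates pre-printed with the Selleck Cambridge Cancer Compound library. Doses were 10/100 nM (RIVA) or 10/1,000 nM (U-2932). RealTime-Glo luminescence was read daily from day 3 after 1 h at 37°C. Growth inhibition is 1 − RLU/mean of 48 untreated no-drug wells per plate.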

[2] = system: RIVA; experiment: as above; conditions: 177Lu-lilotomab satetraxetan 0 ug/ml
How it was run: as §1

[3] = system: U-2932; experiment: growth inhibition by drug plus 177Lu-lilotomab satetraxetan (1 - RLU/untreated control) (fraction); higher = stronger inhibition; conditions: 177Lu-lilotomab satetraxetan 1 ug/ml
How it was run: as §1

[4] = system: RIVA; experiment: as above; conditions: 177Lu-lilotomab satetraxetan 0.5 ug/ml
How it was run: as §1

| Structure (SMILES) | growth inhibition by drug alone ([1]; 10 nM, time (day): 3) | growth inhibition by drug alone ([1]; 10 nM, time (day): 4) | growth inhibition by drug alone ([1]; 10 nM, time (day): 5) | growth inhibition by drug alone ([1]; 10 nM, time (day): 6) | growth inhibition by drug alone ([1]; 1000 nM, time (day): 3) | growth inhibition by drug alone ([1]; 1000 nM, time (day): 4) | growth inhibition by drug alone ([1]; 1000 nM, time (day): 5) | growth inhibition by drug alone ([1]; 1000 nM, time (day): 6) | growth inhibition by drug alone ([2]; 10 nM, time (day): 3) | growth inhibition by drug alone ([2]; 10 nM, time (day): 4) | growth inhibition by drug alone ([2]; 10 nM, time (day): 5) | growth inhibition by drug alone ([2]; 10 nM, time (day): 6) | growth inhibition by drug alone ([2]; 100 nM, time (day): 3) | growth inhibition by drug alone ([2]; 100 nM, time (day): 4) | growth inhibition by drug alone ([2]; 100 nM, time (day): 5) | growth inhibition by drug alone ([2]; 100 nM, time (day): 6) | growth inhibition by drug plus 177Lu-lilotomab satetraxetan ([3]; 10 nM, time (day): 3) | growth inhibition by drug plus 177Lu-lilotomab satetraxetan ([3]; 10 nM, time (day): 4) | growth inhibition by drug plus 177Lu-lilotomab satetraxetan ([3]; 10 nM, time (day): 5) | growth inhibition by drug plus 177Lu-lilotomab satetraxetan ([3]; 10 nM, time (day): 6) | growth inhibition by drug plus 177Lu-lilotomab satetraxetan ([3]; 1000 nM, time (day): 3) | growth inhibition by drug plus 177Lu-lilotomab satetraxetan ([3]; 1000 nM, time (day): 4) | growth inhibition by drug plus 177Lu-lilotomab satetraxetan ([3]; 1000 nM, time (day): 5) | growth inhibition by drug plus 177Lu-lilotomab satetraxetan ([3]; 1000 nM, time (day): 6) | growth inhibition by drug plus 177Lu-lilotomab satetraxetan ([4]; 10 nM, time (day): 3) | growth inhibition by drug plus 177Lu-lilotomab satetraxetan ([4]; 10 nM, time (day): 4) | growth inhibition by drug plus 177Lu-lilotomab satetraxetan ([4]; 10 nM, time (day): 5) | growth inhibition by drug plus 177Lu-lilotomab satetraxetan ([4]; 10 nM, time (day): 6) | growth inhibition by drug plus 177Lu-lilotomab satetraxetan ([4]; 100 nM, time (day): 3) | growth inhibition by drug plus 177Lu-lilotomab satetraxetan ([4]; 100 nM, time (day): 4) | growth inhibition by drug plus 177Lu-lilotomab satetraxetan ([4]; 100 nM, time (day): 5) | growth inhibition by drug plus 177Lu-lilotomab satetraxetan ([4]; 100 nM, time (day): 6) |
| --- | --- | --- | --- | --- | --- | --- | --- | --- | --- | --- | --- | --- | --- | --- | --- | --- | --- | --- | --- | --- | --- | --- | --- | --- | --- | --- | --- | --- | --- | --- | --- | --- |
| CNCc1ccc(-c2[nH]c3cc(F)cc4c3c2CCNC4=O)cc1 | 0.062 | 0.0535 | 0.0443 | 0.155 | 0.0442 | 0.0462 | 0.0516 | 0.0343 | -0.0585 | -0.0309 | -0.0988 | -0.165 | -0.0509 | -0.0204 | -0.0791 | -0.0893 | 0.05 | 0.0426 | 0.0882 | 0.222 | 0.0393 | 0.0885 | 0.124 | 0.238 | 0.384 | 0.514 | 0.55 | 0.578 | 0.507 | 0.54 | 0.574 | 0.57 |
| Cn1cnc(N)c2ncnc1-2 [3-Methyladenine] | 0.0713 | 0.0365 | 0.0189 | 0.0577 | 0.00855 | 0.0177 | -0.0282 | -0.00202 | 0.018 | -0.00798 | -0.0197 | -0.0603 | -0.346 | -0.249 | -0.276 | -0.338 | 0.0187 | 0.0789 | 0.12 | 0.165 | -0.00331 | 0.0603 | 0.0974 | 0.207 | 0.557 | 0.602 | 0.615 | 0.612 | 0.517 | 0.565 | 0.57 | 0.56 |
| C[C@]12CCC(=O)C=C1CC[C@@H]1[C@@H]2[C@@H](O)C[C@@]2(C)[C@H]1CC[C@]2(O)C(=O)CO [Hydrocortisone (Cortisol)] | 0.112 | 0.0854 | 0.0156 | -0.0358 | 0.303 | 0.304 | 0.221 | 0.167 | -0.0911 | -0.0297 | -0.194 | -0.593 | -0.515 | -0.297 | -0.373 | -0.697 | 0.0227 | 0.0897 | 0.119 | 0.139 | 0.281 | 0.288 | 0.293 | 0.362 | 0.519 | 0.578 | 0.597 | 0.608 | 0.101 | 0.303 | 0.317 | 0.347 |
| C=CC[C@@H]1/C=C(\C)C[C@H](C)C[C@H](OC)[C@H]2O[C@@](O)(C(=O)C(=O)N3CCCC[C@H]3C(=O)O[C@H](/C(C)=C/[C@@H]3CC[C@@H](O)[C@H](OC)C3)[C@H](C)[C@@H](O)CC1=O)[C@H](C)C[C@@H]2OC [FK-506 (Tacrolimus)] | 0.267 | 0.364 | 0.442 | 0.532 | 0.227 | 0.39 | 0.449 | 0.553 | 0.737 | 0.636 | 0.618 | 0.602 | 0.867 | 0.796 | 0.777 | 0.783 | 0.323 | 0.406 | 0.478 | 0.594 | 0.206 | 0.367 | 0.459 | 0.574 | 0.801 | 0.806 | 0.834 | 0.875 | 0.87 | 0.859 | 0.89 | 0.913 |
| O=C(O)C(Cc1c[nH]c2ccccc12)N1C(=O)c2ccccc2C1=O (configuration not stated) | 0.0147 | 0.0153 | -0.0484 | -0.236 | -0.0782 | -0.0484 | -0.0679 | -0.115 | -0.0918 | -0.166 | -0.249 | -0.485 | -0.231 | -0.283 | -0.253 | -0.339 | -0.0896 | -0.0477 | -0.032 | 0.0338 | -0.157 | -0.0639 | -0.0646 | -0.0481 | 0.311 | 0.457 | 0.475 | 0.497 | 0.275 | 0.394 | 0.397 | 0.381 |
| COc1cc(Nc2c(C#N)cnc3cc(OCCCN4CCN(C)CC4)c(OC)cc23)c(Cl)cc1Cl [Bosutinib (SKI-606)] | 0.086 | 0.0525 | -0.0862 | -0.0345 | 0.264 | 0.239 | 0.19 | 0.239 | -0.0137 | -0.0501 | -0.131 | -0.404 | -0.377 | -0.355 | -0.406 | -0.598 | 0.0416 | 0.085 | 0.124 | 0.135 | 0.333 | 0.281 | 0.33 | 0.431 | 0.588 | 0.626 | 0.647 | 0.638 | 0.263 | 0.36 | 0.378 | 0.403 |
